The values that follow come from PubChem BioAssay.

Assay [1] in a line: viability loss in pontine glioma line – cell-based, SU-DIPG-XXV, MIPE5.0, CellTiter-Glo, qHTS, dose response (AID 1347065; cut-off not given, nearly all actives have AC50 up to about 26 µM;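 note: cells exposed to compound for 48 hours before ATP readout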). The settings on record: CellTiter-Glo ATP luminescence. (Cellular ATP, detected with luciferase, serves as a proxy for viable cell number.)
Assay [2] in a line: sensitizers of A549 cells to miR-34 induction, primary screen, imaging, A549 dox-inducible miR-34, nuclei and caspase counts (AID 1347080;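 active = compounds whose cell count with miR-34 switched on is under 0.7 times the count with it off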). The settings on record: A549 miR-34 inducible, Hoechst nuclei count, 48 h.
Assay [3] is described as follows: survival rescue of mitochondrial mutant cells in low glucose, primary screen, MELAS cybrids, Rieske KO mouse fibroblasts, CellTiter-Glo (AID 1508586;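 active = mean z-score across replicates of 1.96 or higher in either the MELAS or the Rieske mutant cell line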;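 note: z relative to plate mean and SD of compound and empty wells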).
The nature of assay [4]: ovarian cancer cell viability with rucaparib, profiling panel, oncology-focused library, rucaparib conditional (AID 1508598). As to conditions: patient-derived ovarian cancer cells, CellTiter-Glo viability, 144 h, stronger effect = lower value.
The nature of assay [5]: JHH-DIPG-1 glioma cell viability, MIPE5.0 library, CellTiter-Glo luminescence, qHTS (AID 1347067; cut-off not given, nearly all actives have AC50 up to about 26 µM;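 note: cells exposed to compound for 48 hours before readout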). The settings on record: JHH-DIPG-1 glioma viability, CellTiter-Glo ATP luminescence.
A short description of assay [6]: SU-DIPG-XXV glioma cell viability, MIPE5.0 library, qHTS (AID 1347068; cut-off not given, nearly all actives have IC50 up to about 30 µM). On the technique in general: In qHTS, concentration-response curves come from the screen itself.
A short description of assay [7]: kinase inhibitors against Plasmodium liver-stage infection, cell-based, known kinase inhibitor set, luminescence, hepatoma host viability (AID 624392; call rule not given here;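 note: infected cells incubated roughly two days before readout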). As to conditions: Plasmodium liver stage in hepatoma cells, luciferase luminescence, concentration not given here; liver cell % of control: measured here: host liver cell viability; parasite % of control: stronger effect = lower value.

Assay [8] in a line: SU-DIPG-VI glioma cell viability, MIPE4.0 library, CellTiter-Glo luminescence, qHTS (AID 1347066; cut-off not given, nearly all actives have AC50 up to about 30 µM;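 note: cells exposed to compound for 48 hours before readout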). As to conditions: CellTiter-Glo ATP luminescence.
Assay [9] can be described thus: liver-stage malaria parasite growth inhibition, primary screen, cell-based, HepG2, luciferase luminescence, HepG2 viability (AID 624349; in the data active = parasite load remaining mostly below about 12%, no sharp cut-off; inactive = mostly above about 10%;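 note: 100% = mean of DMSO negative control wells on the same plate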). The settings on record: P. berghei liver stage in HepG2, luciferase luminescence, concentration not given here; parasite load remaining: stronger effect = lower value; viability: measured here: HepG2 viability without parasites.
Assay [10] concerns Hepatitis C virus NS3 helicase. In words: HCV NS3 helicase inhibitors, primary screen, biochemical, fluorescence polarization, LOPAC1280 library (AID 687035; in the data active = inhibition above about 37%). The settings on record: Purified HCV NS3 helicase, Cy5-dT15 ssDNA binding fluorescence polarization; stronger effect = higher value; concentration not given here.
Assay [11] in a line: Cy5 fluorescence quenching or enhancement artefacts, artefact control for HCV NS3 helicase inhibitor project, biochemical, LOPAC1280 (AID 687037; call rule not given here). The settings on record: Cy5-DNA-NS3h complex fluorescence interference counterscreen. Background: The purpose of a counterscreen is to sort out artefacts and off-target activity.
The nature of assay [12]: phospholipid biosynthesis inhibitors in animal cells, primary screen, cell-based, LOPAC library, screen 4 (AID 1347384; call rule not given here). As to conditions: phospholipid biosynthesis inhibition screen, at 10 µM.
Assay [13] in a line: viability rescue of complex I mutant cybrids, primary screen, cell-based, galactose medium, ATP luminescence (AID 1645843;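 active = z-score of at least 1.8 in each of two replicates, scored against plate mean and spread of sample wells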;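 note: positive z means more ATP and so rescue of galactose-driven cybrid death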). As to conditions: complex I mutant cybrid cells, 72 h, stronger effect = higher value.
Setting [14] is: stronger effect = lower value, cell number ratio, induced over uninduced.
Setting [15] is: measured here: relative caspase fold change +Dox/-Dox.
[16] abbreviates: measured here: total cells with miR-34 induction, stronger effect = lower value.
The mark [17] stands for this setting: measured here: total cells without miR-34 induction.

“And” between values parts separate entries of the source, which are not always exact repeats. Equal values may be shown once. Inconclusive results are not listed. The source made the active and inactive calls.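 Rule for the calls, unless noted: active = normalized viability below 100% at a tested concentration; inactive = the rest.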

The term AC50 denotes the concentration giving half of the maximal activity seen. One may read the viability as a read-out of living cells in per cent, often relative to untreated cells. Take `CN1CCN(c2ccc(OC(F)(F)F)c(Nc3ncc4c(n3)-c3c(c(C(N)=O)nn3CCO)CC4)c2)CC1`: the AC50 in [1] was 0.118 µM (active). In addition, the fold change in assay [2] (setting [14]) is 0.983 (inactive); in assay [2] (setting [15]), 0.326. Also, the values for the cell count in assay [2] (setting [16]) and in [2] (setting [17]) were 1120 and 1140, respectively. Also, the z-score in assay [3] (MELAS cybrid survival, CellTiter-Glo 48 h, stronger effect = higher value) is 1.84 (inactive); in [3] (Rieske KO mouse fibroblast survival, CellTiter-Glo 72 h) it was -0.694. Moreover, the viability in [4] (at 0.000305 µM, OCI-C5x cells, with rucaparib 10 µM, 100% = cells with rucaparib alone) is 119% (inactive); in assay [4] (at 0.000305 µM, OCI-C5x cells, without rucaparib), 114% (inactive); in assay [4] (at 0.000305 µM, OCI-P5x cells, with rucaparib 20 µM, 100% = cells with rucaparib alone), 90% (active); in assay [4] (at 0.000305 µM, OCI-P5x cells, without rucaparib) it was 84.5% (active); in [4] (at 0.00122 µM, OCI-C5x cells, with rucaparib 10 µM, 100% = cells with rucaparib alone), 125% (inactive); in [4] (at 0.00122 µM, OCI-C5x cells, without rucaparib), 112% (inactive). The viability was 94.4% (active) in assay [4] (at 0.00122 µM, OCI-P5x cells, with rucaparib 20 µM, 100% = cells with rucaparib alone); 86.5% (active) in [4] (at 0.00122 µM, OCI-P5x cells, without rucaparib); 123% (inactive) in [4] (at 0.00488 µM, OCI-C5x cells, with rucaparib 10 µM, 100% = cells with rucaparib alone); 105% (inactive) in [4] (at 0.00488 µM, OCI-C5x cells, without rucaparib); 88.1% (active) in assay [4] (at 0.00488 µM, OCI-P5x cells, with rucaparib 20 µM, 100% = cells with rucaparib alone); 58.9% (active) in assay [4] (at 0.00488 µM, OCI-P5x cells, without rucaparib). The viability was 125% (inactive) in assay [4] (at 0.0195 µM, OCI-C5x cells, with rucaparib 10 µM, 100% = cells with rucaparib alone); 60% (active) in [4] (at 0.0195 µM, OCI-C5x cells, without rucaparib); 78.1% (active) in assay [4] (at 0.0195 µM, OCI-P5x cells, with rucaparib 20 µM, 100% = cells with rucaparib alone); 20.2% (active) in assay [4] (at 0.0195 µM, OCI-P5x cells, without rucaparib); 67.6% (active) in assay [4] (at 0.0781 µM, OCI-C5x cells, with rucaparib 10 µM, 100% = cells with rucaparib alone); 40.8% (active) in assay [4] (at 0.0781 µM, OCI-C5x cells, without rucaparib). The viability in [4] (at 0.0781 µM, OCI-P5x cells, with rucaparib 20 µM, 100% = cells with rucaparib alone) was 64.7% (active); in assay [4] (at 0.0781 µM, OCI-P5x cells, without rucaparib), 14.3% (active); in assay [4] (at 0.313 µM, OCI-C5x cells, with rucaparib 10 µM, 100% = cells with rucaparib alone), 49.1% (active); in assay [4] (at 0.313 µM, OCI-C5x cells, without rucaparib), 27.6% (active); in assay [4] (at 0.313 µM, OCI-P5x cells, with rucaparib 20 µM, 100% = cells with rucaparib alone), 70% (active); in [4] (at 0.313 µM, OCI-P5x cells, without rucaparib), 13.1% (active). In addition, the viability in assay [4] (at 1.25 µM, OCI-C5x cells, with rucaparib 10 µM, 100% = cells with rucaparib alone) is 37.5% (active); in assay [4] (at 1.25 µM, OCI-C5x cells, without rucaparib) it was 28.9% (active); in [4] (at 1.25 µM, OCI-P5x cells, with rucaparib 20 µM, 100% = cells with rucaparib alone), 73.8% (active); in assay [4] (at 1.25 µM, OCI-P5x cells, without rucaparib), 13.7% (active); in [4] (at 5 µM, OCI-C5x cells, with rucaparib 10 µM, 100% = cells with rucaparib alone) it was 40.7% (active); in assay [4] (at 5 µM, OCI-C5x cells, without rucaparib) it was 26.6% (active). Besides, the viability in assay [4] (at 5 µM, OCI-P5x cells, with rucaparib 20 µM, 100% = cells with rucaparib alone) is 74.1% (active); in assay [4] (at 5 µM, OCI-P5x cells, without rucaparib), 14.5% (active).

Regarding `COC1CC(C(=O)c2ccc3c(N)ncc(-c4ccc(-c5cnn(C)c5)cc4)c3n2)C1` (stereo unspecified), the compound was called inactive in assay [5] and in assay [6].

For the compound `CC(C)C(=O)Nc1ncc(-c2cc(C(F)F)nn2-c2c(Cl)cccc2Cl)s1`, in [7], the liver cell % of control was 78% and 87.1% and 89.1%; the parasite % of control was 2.64% (inactive) and 20.3% (inactive) and 36.7% (inactive). Further, in assay [8], the call was inactive.

Take `O=C(Nc1cccnc1)c1cc(-c2ccnc(F)c2)ccc1OCc1ccccc1`: the AC50 in assay [5] is 18.6 µM (active).

For the compound `OCCC#Cc1nc(-c2ccc(F)cc2)c(-c2ccncc2)n1CCCc1ccccc1`, in assay [7], the liver cell % of control is 306% and 93.3% and 95.7%; the parasite % of control was 3.85% (inactive) and 44.3% (inactive) and 36.9% (inactive). In addition, the AC50 in assay [5] is 26.3 µM (active). In assay [6], the compound was called inactive.

For the compound `C[C@H]1CC2[C@@H]3CCC4=CC(=O)C=C[C@]4(C)[C@@]3(F)[C@@H](O)C[C@]2(C)[C@@]1(O)C(=O)CO` (stereo partly specified), the result in assay [5] and in assay [6] was inactive.

As for `Cc1csc(NC(=O)c2sc3nc4c(c(C(F)(F)F)c3c2N)CCC4)n1`, in [5], the compound was classed as inactive.

As a reminder, the inhibition is the change of the read-out against control, counted positive when it falls. Turning to `CCN1/C(=C/C(C)=O)Sc2ccc(OC)cc21`, the parasite load remaining in [9] was 36.4% (inactive). Also, the viability in assay [9] came to 92.3%. The inhibition in assay [10] is -4% (inactive). In [11], the fluorescence ratio (interference) was 0.9 (inactive). Also, the compound was classed as inactive in assay [5], in [6] and in assay [12]. Moreover, the fold change is 1.04 (inactive) in assay [2] (setting [14]) and 1.19 in assay [2] (setting [15]). Also, the cell count in assay [2] (setting [16]) turned out to be 7360; in assay [2] (setting [17]) it was 7040. Moreover, in assay [13], the z-score is 0.785 (inactive).

Take `CCNC(=O)Nc1ncc(-c2cc(-c3c(C)cc(OC)cc3C)nc(-c3cnccn3)n2)s1`: the result in [5] and in assay [6] was inactive.
